# Where “and” joins values, the source holds several entries; their conditions need not be identical. Identical values can stand only once. Out of some 290,000 compounds screened, about 50 (0.02%) were called active.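 Rule for the calls: active = displacement of at least 50% at 20 µM, with a fluorescence ratio check between 0.3 and a set limit; inactive = the rest.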 The sample as a whole holds a higher share of actives than the screen did. Potency and affinity values are given separately.
# Target: E3 ubiquitin-protein ligase SIAH1 (Homo sapiens) (UniProt Q8IUQ4)
# Test: blockers of Siah-1 interaction with plectin peptide – biochemical, fluorescence polarization, rhodamine-plectin, uHTS, primary screen (AID 1817);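 note: plate controls were Siah plus tracer with DMSO for no effect and tracer alone without Siah for full effect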
# Settings: Siah-1 / rhodamine-plectin peptide fluorescence polarization; at 20 µM; hits give high values
# E3 ubiquitin-protein ligase SIAH1 (Homo sapiens), sequence (Q8IUQ4 whole entry, looked up): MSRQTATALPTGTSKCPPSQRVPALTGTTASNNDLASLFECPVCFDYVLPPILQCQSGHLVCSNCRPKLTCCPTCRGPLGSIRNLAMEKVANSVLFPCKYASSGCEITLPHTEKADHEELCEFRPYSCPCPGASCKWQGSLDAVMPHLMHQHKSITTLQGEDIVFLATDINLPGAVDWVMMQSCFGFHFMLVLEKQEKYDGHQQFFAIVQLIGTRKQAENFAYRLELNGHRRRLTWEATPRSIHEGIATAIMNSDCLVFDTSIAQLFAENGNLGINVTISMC
row,SMILES,displacement
1,CCCN1C(=O)/C(=C/c2c(NCCCOCC)nc3c(C)cccn3c2=O)SC1=S,-2.4% (inactive)
2,Cc1cc(/C=C2\NC(=O)NC2=O)c(C)n1-c1ccc(N2CCOCC2)cc1,-9.1% (inactive)
3,O=C(Nc1ccc(Br)cc1)c1ccc(N2C(=O)C3CC=C(Cl)CC3C2=O)cc1 (stereo not drawn),-0.2% (inactive)
4,O=C(Nc1ccc(S(=O)(=O)N2CCOCC2)cc1)c1ccc(F)cc1,10.6% (inactive)
5,O=C(NC1CCCC1)c1ccc(COc2ccccc2Br)o1,2.7% (inactive)
6,O=C(Nc1ccc(Nc2ccncc2)cc1)c1ccc([N+](=O)[O-])cc1,2.7% (inactive)
7,CCN1CCN(c2cc(N3CCN(C(=O)c4ccco4)CC3)c3c4c(onc24)-c2ccccc2C3=O)CC1,51.9% (inactive)
8,O=c1ccc2cc(S(=O)(=O)N3CCN(c4ccc(Cl)cc4)CC3)ccc2o1,-0.9% (inactive)
9,Cc1[nH]c2ccccc2c1C(=O)CSc1nc2ccccc2[nH]1,-0.5% (inactive)
10,C[C@@H](C[C@@H](O)[C@H](O)C(C)(C)O)[C@@H]1CC[C@]2(C)C3=CC[C@H]4C(C)(C)C(=O)CC[C@]4(C)[C@H]3CC[C@@]12C,2.8% (inactive)
11,C=CCc1cccc2cc(C(=O)Nc3ccc(F)cc3)c(=O)oc12,5.1% (inactive)
12,O=C(NN1C(=O)C2C(C1=O)C1C=CC2C12CC2)c1ccncc1 (stereo not drawn),0.7% (inactive)
13,CCc1nnc(NS(=O)(=O)c2ccc(NC(=S)NC(=O)/C=C/c3ccc(F)cc3)cc2)s1,12.9% (inactive)
14,Oc1c(/C=N/Nc2cccc3cccnc23)ccc2ccccc12,93.1% (active)
15,O=C(NCc1ccco1)/C(=C\c1ccc(F)cc1)NC(=O)c1ccco1,5.4% (inactive)
16,O=C(NN1C(=O)C2CC=C(Cl)CC2C1=O)c1ccncc1 (stereo not drawn),69.4% (active)
17,CCOC(=O)c1cccc(NC(=O)CSc2nnc(C)n2Cc2ccccc2)c1,-0.6% (inactive)
18,O=C(CN1C(=O)N/C(=C\c2ccccc2OCc2ccc(C(=O)O)cc2)C1=O)Nc1ccc(F)cc1,1.1% (inactive)
19,CCn1c(SC(C)C(=O)O)nnc1-c1cccnc1 (stereo not drawn),-1.4% (inactive)
20,CC(C)(C)C(=O)Nc1ccc(C(=O)Nc2cccc(Oc3ccc(C(=O)O)c(C(=O)O)c3)c2)cc1,24% (inactive)

row,SMILES,displacement
1,CC(=O)Nc1ccc(C(=S)NCCCO)cc1,-4.5% (inactive)
2,CCO/C=C1\C(=O)N(c2ccccc2)C(=O)c2ccccc21,1.1% (inactive)
3,O=C(O)c1ccc(NS(=O)(=O)c2ccc(C(=O)Nc3ccccc3)cc2)cc1,-5.7% (inactive)
4,COc1cccc(CNC(=O)C2CCCN(S(=O)(=O)c3c(C)n[nH]c3C)C2)c1 (stereo not drawn),-0.6% (inactive)
5,CN(c1ccccc1)c1ccc(/C=c2\s/c(=C(/C#N)C(=O)C(C)(C)C)n(Cc3ccco3)c2=O)cc1,102% (active)
6,C1CC2CN(c3nc4nonc4nc3N3CCSCC3)CCN2C1 (stereo not drawn),1.1% (inactive)
7,Oc1ccc(Cl)cc1N=Nc1ccccc1,12.6% (inactive)
8,O=c1[nH]c(-c2ccc3c(c2)OCO3)nc2c1sc(=S)n2-c1ccccc1,1.9% (inactive)
9,CCO/C=C1/C(=O)N(Cc2ccccc2)C(=O)c2ccccc21,55.6% (active)
10,CCN(CC)CCOC(=O)c1ccc(N/C=C(/C#N)c2nc(-c3ccc(OC)cc3)cs2)cc1,8.3% (inactive)
11,Nc1c(C(=O)NCc2ccco2)c2nc3ccccc3nc2n1CCc1ccc(F)cc1,2.1% (inactive)
12,COc1ccc(N2CCN(C(C)C(=O)N3CCc4ccccc43)CC2)cc1 (stereo not drawn),-5.4% (inactive)
13,O=C(Cn1cnc2c(cnn2-c2ccccc2)c1=O)N1CCN(c2ccc(F)cc2)CC1,0.6% (inactive)
14,CC(C)(C)c1nnc(N/N=C/c2ccc(O)cc2)n(N)c1=O,18.4% (inactive)
15,CCC(NC(=O)CCc1c(C)c2cc3c(C)c(C)oc3cc2oc1=O)C(=O)N[C@@H](Cc1ccccc1)C(=O)O (stereo partly drawn),34.5% (inactive)
16,Oc1ccccc1/C=N/NC(=S)NC1CC2CC1C1C=CCC21 (stereo not drawn),2.4% (inactive)
17,CN1C(=O)NC(c2ccccc2[N+](=O)[O-])C2=C1CC(C)(C)CC2=O (stereo not drawn),4.2% (inactive)
18,Cc1ccc(/C=c2\s/c(=C(/C#N)C(=O)N3CCCC3)n(Cc3ccco3)c2=O)s1,-3% (inactive)
19,CCc1nnc(NC(=O)c2ccc(COc3ccccc3Cl)o2)s1,5.6% (inactive)
20,CCOC(=O)c1nn(-c2cccc(OC)c2)c2nc(CC)c(C#N)c(=O)n12,12.2% (inactive)

row,SMILES,displacement
1,Cc1cccc(C(=O)NC(C(=O)Nc2nc(-c3ccccn3)cs2)C(C)C)c1 (stereo not drawn),-2.5% (inactive)
2,Cc1c2cc(O)c(=O)cc-2oc2cc(O)c(O)cc12,70.1% (inactive) and 99.1% (inactive)
3,CC12CCC(C(=O)NCc3ccco3)(OC1=O)C2(C)C (stereo not drawn),1.5% (inactive)
4,Oc1ccccc1/C=N/Nc1cccc2cccnc12,-2.4% (inactive)
5,COc1ccc(C(=O)N2CCC(O)(c3ccc(Cl)cc3)CC2)cc1OC,-8.7% (inactive)
6,O=C(CN1C(=O)N/C(=C\c2ccccc2OCc2ccc(C(=O)O)cc2)C1=O)Nc1ccccc1F,10.4% (inactive)
7,COCCn1c(C)c(C(=O)O)sc1=S,2.3% (inactive)
8,COc1cc(NS(=O)(=O)c2ccc(NC(=O)/C(=C/c3ccccc3Cl)NC(=O)c3ccccc3)cc2)nc(OC)n1,13.9% (inactive)
9,O=C(O)CCNc1cc(N2CCN(C(=O)c3ccco3)CC2)c2noc3c2c1C(=O)c1ccccc1-3,63% (inactive)
10,O=C(CSCc1nc2scc(-c3cccs3)c2c(=O)[nH]1)Nc1ccccn1,-4.4% (inactive)
11,CCOCCCNc1nc2c(C)cccn2c(=O)c1/C=C1\SC(=S)N(C(C)CC)C1=O (stereo not drawn),53.2% (active)
12,O=C(N1CCN(c2ccccc2F)CC1)C12CC3CC(CC(C3)C1)C2,-8.1% (inactive)
13,O=C(NC(=S)Nc1ccc(S(=O)(=O)Nc2nccs2)cc1)c1ccccc1,-2.4% (inactive)
14,CC(NC(=O)C1CCCN(S(=O)(=O)c2cccs2)C1)c1ccccc1 (stereo not drawn),0.2% (inactive)
15,Cc1ccsc1C=Nc1ccc(O)cc1,55.3% (active)
16,Cc1c(C)n(C(=O)CSc2ncn[nH]2)c2ccccc12,-4.9% (inactive)
17,Cc1[nH]c2ccccc2c1CCNC(=O)c1ccc2c(c1[N+](=O)[O-])C(=O)c1ccccc1C2=O,22.7% (inactive)
18,COc1ccccc1CN1CC(C(=O)N(C)Cc2ccc(C)o2)CCC1=O (stereo not drawn),-3.9% (inactive)
